# About 540 (0.36%) of roughly 150,000 compounds showed an effect of 50% or more. What follows is part of a selection rich in strong results, with near analogues and random picks from the rest.
# Tested on: Plasmodium falciparum
# Assay: Primary screen in NF54 nanoGlo assay, in single point, at 2uM, 72h; a lower Z score goes with more inhibition
# Type: functional, Erythrocyte
# Settings: timepoint 72 hour
Structure (SMILES),% Inhibition,Z score
Cc1[nH]c(CN2CCC[C@H](c3ncc[nH]3)C2)cc1C#N,-1%,0.23
Cc1ccccc1Cn1cnc2c1c(=O)n(C1CCCCC1)c(=O)n2-c1ccccc1Cl,70%,-7.57
O=C(O)c1ccc(Nc2c3ccccc3nc3ccccc23)cc1,-3%,0.3
Cc1ccc(-c2cn[nH]c2[C@H]2CCCN(C(=O)c3[nH]cnc3C)C2)cc1,-5%,0.87
CC(C)c1cc(=O)[nH]c(-n2nc(C3CC3)cc2NC(=O)c2ccccc2C(F)(F)F)n1,18%,-3.33
OC1=Nc2c(ncn2-c2cc(F)cc(F)c2)[C@@H](c2cccnc2)C1,34%,-3.88
COc1ccc(NC(=O)CN2C(=O)[C@H]3CCCC3=Nc3ccccc32)cc1,1%,-0.17
O=C1O[C@H]2CN(CCCc3ccccc3)C[C@H]2N1Cc1ccccn1,-16%,1.43
CCOc1cc(CNc2ccc3c(c2)OCO3)ccc1OC,-1%,0.26
OC(CN1CCOC2CCCCC21)Cn1cccn1 (stereo not drawn),-5%,0.7
COc1cc(CNCCN2CCOCC2)ccc1OCc1cccc(C)c1,42%,-5.6
COc1ccc(Oc2cn[nH]c2-c2ccc(OCc3ccc(F)cc3)cc2O)cc1,4%,-0.82
Cc1ccc(-c2nnc(-c3nc(NCc4ccc(F)cc4)c4ccccc4n3)o2)cc1,-11%,2.05
Cn1cnc2c(NCC(=O)N3CCN(c4ccccc4)CC3)ncnc21,-1%,0.15
O=C(Cn1cnc2ccc(Cl)cc2c1=O)NCCCc1ccccc1,2%,-0.27
CC(CNC(=O)C(=O)NC(C)CCc1ccccc1)Cc1ccccc1 (stereo not drawn),-11%,1.26
CCCCN(CCCNC(=O)[C@H]1CCCN(c2ncnc3onc(C)c23)C1)Cc1ccccc1,5%,-0.69
CCN(C(=O)c1ccccc1Cc1ccc(C)cc1)C1CCOCC1,-13%,1.36
Cc1cc(=O)n(CC(=O)N2CCCC[C@@H]2CCc2ccccc2)nc1C,-18%,3.31
COc1ccc(NC(=O)C2(N(Cc3ccccc3)C(=O)Cn3nnc4ccccc43)CCCCC2)cc1,44%,-1.28
C[C@H]1CN(C2=Nc3ccc(C(F)(F)F)cc3Oc3ccccc32)CCN1C(=O)C1CCCCC1,-10%,0.96

Structure (SMILES),% Inhibition,Z score
COCC(O)CN1CCCC(C(C)C)CC1 (stereo not drawn),-5%,0.7
Cc1ccncc1CN(C)C(=O)[C@]1(O)CCc2cc(Br)ccc2C1,-5%,1.08
CN1CCCN(c2ccc3ccc(F)cc3n2)CC1,-5%,0.48
C[C@H]1CCCN(c2nc(-c3ccccn3)nc3ccccc23)C1,96%,-9.05
O=C(CC1CCC(F)(F)CC1)Nc1ccc2c(c1F)CCNC2,-13%,1.83
Cc1c(-c2nn(-c3ccccc3)c(-c3cnn(C)c3C)c2Cl)cnn1C,39%,-4.45
Cc1ccsc1CN(Cc1ccccc1)C(=O)CN(C(=O)C1CCCC1)C1CCCCC1,-2%,0.35
O=C(NCc1c(F)cccc1Cl)c1cnc(-c2cccnc2)nc1,-19%,1.75
NC(=O)[C@@H]1CN(Cc2ncc(C(F)(F)F)s2)CCO1,-12%,1.56
c1cc(Oc2ccc3nnnn3n2)cc(-c2nnco2)c1,-14%,1.28
O=C(c1ccc2c(c1)CCC2)N1CC(O)C1,0%,0
COc1cccc(C(=O)N2CCN(C(=O)Cn3cc(Cl)cn3)CC2)c1,-4%,0.42
CC(=O)Nc1c(-c2ccc(F)cc2)c(C)nn1-c1ccc(C(=O)Nc2cccc(F)c2)cc1,-5%,0.93
Cc1cc(NC(=O)C(=O)NC2CC(C)CC(C)(C)C2)n(-c2nc3c(c(=O)[nH]2)CCC3)n1 (stereo not drawn),85%,-13.4
Cc1nnc(-c2ccco2)c2cn(-c3ccc(Cl)cc3)nc12,69%,1
Cc1noc2ncnc(NC[C@](C)(O)c3cccc(F)c3)c12,-7%,1.41
O=C(NCc1ccc(-n2cncn2)nc1)c1ccncc1,-19%,1.67
COc1ccc(CCNC(=O)c2cc3c(=O)[nH]c(C)cn3n2)cc1OC,61%,-7.83
Cc1ccc(CN2CCN(C[C@@H](O)Cn3c4ccccc4n4c(=O)cc(C)c(C#N)c34)CC2)c(C)c1,86%,-13.14
O=C(CN1CCCCC1)Nc1cc(C2CC2)nn1-c1ccccc1,1%,-0.24
Fc1ccc(-c2nc3c(cnn3C3CCCC3)[nH]2)cc1,-6%,0.81

Structure (SMILES),% Inhibition,Z score
Cc1cc(C(=O)Nc2nc(C)cs2)on1,-13%,2.13
COc1ccc(C2N[C@H](C(=O)O)Cc3c2[nH]c2ccccc32)cc1 (stereo partly drawn),-14%,2.25
COc1cc(Cl)c(CNC(C)(C)CO)cc1OC,4%,-0.67
CC(=O)c1ccc(S(=O)(=O)NC2(C(F)(F)F)CCOCC2)cc1,-12%,1.89
Cn1c(C(=O)N2CC[C@H](N)C2)ccc1-c1cccc(Br)c1,50%,-7.09
CN(C(=O)Cn1c(=O)n(C)c(=O)c2ccccc21)C1CCCCC1,-1%,0.19
Cc1cc(NC(=O)c2ccc3c(c2)C(=O)N(C[C@H]2CCCO2)C3=O)no1,-8%,1.45
O=S(=O)(c1cccc(F)c1F)N1CCN(Cc2nccn2C(F)F)CC1,-4%,0.57
CCOc1cccc(-c2ccc3nc(-c4cccc(OC)c4)c(CCC(=O)NC4CC4)n3c2)c1,4%,-0.75
COc1ccc(-[n+]2c(-c3ccccc3)cn3c2CCC3)cc1,79%,-11.37
CN(C[C@@H]1CCCN2CCCC[C@H]12)C(=O)Cc1c[nH]c2ccccc12,-1%,0.06
Cc1nn(C(F)F)cc1-c1ccc(C(=O)N[C@H]2CCCC[C@@H]2O)cc1,1%,-0.28
C[C@@H](NC(=O)NC1CCc2[nH]cnc2C1)c1ccc(F)cc1 (stereo partly drawn),-10%,1.89
CCc1nnc([C@@H]2CCCN2C(=O)NCc2ccc(F)cc2)[nH]1,-5%,0.68
O=C(NC1CC1)c1ccccc1C(=O)c1ccc(F)cc1,-8%,1.02
O=C(O)c1cccc(CN2CCc3nc(C4CC4)ncc3C2)c1,-13%,1.45
COc1ccc(CC(=O)Nc2cc(C3CC3)nn2-c2nc(C)cc(=O)[nH]2)cc1,0%,-0.01
CCc1nccc(-c2c(-c3ccccc3)ncn2CCN2CCOCC2)n1,-6%,0.83
Cc1cc(CN(C)c2ccnc3cc(Br)cnc23)no1,12%,-0.99
O=C(NCCCc1ccccc1)c1ccc(CN2C(=O)CCn3nccc32)cc1,58%,-2.28
Cc1ccc(-c2nnc(N3CCC4(CCOC4)C3)n2CC2CCCO2)s1 (stereo not drawn),-3%,0.32

Structure (SMILES),% Inhibition,Z score
Clc1ccc(-c2cn3c(nc4ccccc43)c(-c3ccccc3)n2)cc1,-43%,5.09
CN(Cc1ccc2cc(O)ccc2c1)C[C@H]1CCCCO1,8%,-0.87
Cc1cc2ncc(-c3nc([C@H]4CCOC(C)(C)C4)no3)c(C)n2n1,-5%,0.67
COc1cc(F)c(C(C)NC2C[C@@H]3COC[C@H]23)cc1OC (stereo partly drawn),-1%,0.15
CCN1CCN([C@H]2CCN(c3cc(Cl)ccc3C#N)C2)CC1,-9%,1.34
COc1cccc(NC(=O)C23CCCN2CCC3)c1,-8%,1.16
CCc1cccc2c(C3=CCN(C(=O)Nc4cn[nH]c4)CC3)c[nH]c12,-8%,1.44
COc1ccc2[nH]c3c(c2c1)CC(C(=O)O)NC3c1ccc(OC)c(CN2CCN(c3ccccc3F)CC2)c1 (stereo not drawn),74%,-11.3
O=c1[nH]c2cc(Cl)c(S(=O)(=O)Cl)cc2[nH]1,69%,-7.82
CCc1cccc(NC(=O)Cc2nc(-c3cccnc3)n[nH]2)c1,-13%,2.1
O=C(O)c1cccc(-c2noc(C3CC3)n2)c1,11%,-1.45
Cc1n[nH]c(C(=O)N2CCCCCC2)c1Br,3%,-0.33
O=S(=O)(c1cccnc1)N1CC[C@H](Oc2ccncc2Cl)C1,-6%,1.14
Cc1[nH]c2ncnc(NC(=O)c3cccc(-n4ccnn4)c3)c2c1C,65%,-1.3
CCn1nc(-c2ccc(OC)cc2F)cc1C(=O)NCCN1CCCCC1,-17%,2.1
COCCCn1c(NS(=O)(=O)c2ccccc2)c(S(=O)(=O)c2ccc(C)cc2)c2nc3ccccc3nc21,43%,-9.12
Cc1ccc(C(=O)N(Cc2cccc(F)c2)c2ccc(CC(=O)N[C@@H](C)c3ccccc3)cc2)cc1,74%,-8.26
CCOCCC1CCN(C(=O)c2cccc(-n3cccn3)n2)CC1,-15%,1.43
CN(C)c1ccc(NC(=O)Cc2cnn(-c3ccccc3)c2)cn1,-12%,1.6
COc1ccc(-c2n[nH]c3c2C(=O)C[C@@H](c2ccccc2)C3)cc1,-5%,0.48
CCn1cc(-c2cccc(C(=O)N[C@@H](C)c3nc(C)sc3C)c2)cn1,-4%,0.85

# Reference: ChEMBL document CHEMBL4888484, “Replenishing the malaria drug discovery pipeline: Screening and hit evaluation of the MMV Hit Generation Library 1 (HGL1) against asexual blood stage Plasmodium falciparum ,using a nano luciferase reporter read-out” (2022)
